From the supplement of paper PMC3724861
This is one part of a sample in which hits are shown more often than they occur. No count for the full screen is at hand.

Test system: T1, Caupolican (Caup) homeodomain DNA-binding domain
T1 sequence: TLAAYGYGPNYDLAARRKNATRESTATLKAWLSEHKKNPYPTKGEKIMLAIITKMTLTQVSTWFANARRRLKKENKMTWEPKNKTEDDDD
Assay: PBM E-score (8-mer, recovered from the published 9-mer minima) (E-score (dimensionless, -0.5 to 0.5)); Drosophila protein; higher = stronger relative binding preference, active = 0.31 or more
Method: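 Protein binding microarray (PBM): in vitro transcribed/translated Caupolican (Caup) homeodomain DNA-binding domain (residues 214-303) applied at 100 nM to a universal 8-mer PBM array (Agilent AMADID 015681). The 8-mer enrichment score (E-score, range -0.5 to 0.5) was computed, and each 9-mer score is the minimum E-score of its two constituent 8-mers. The E-score is the same for a 9-mer and its reverse complement; 0.31 is the stated binding threshold.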

PBM E-score, active:
ATGATGTA ≥ 0.383
AAACACGA ≥ 0.351
GGTTGTCA 0.331
ACAACAAT 0.347
AACATGAT ≥ 0.424
CGATGTCA 0.311
TGTGAACA 0.31
TGTAGTAA 0.376
ATACATGA 0.4
ATGTTATA 0.381
ACACGATG 0.347
ACATGGTA 0.418
CAATGTAA 0.312
ACACATAT 0.323
CGTGTTTA 0.319
TACAAGTA ≥ 0.407
ATGTTACA 0.406
CGCTTGTA 0.313
AACACACA ≥ 0.313
AATAACAT 0.348
CATGTTAA 0.446
ATGTACTA 0.398
GACATGAC 0.394
ACATGTCC 0.438
GTGTACTA 0.34
GCATGTAC 0.413
CCATGTTA 0.406
AGTGACAT 0.354
CGTGTAAG 0.333
CTTGTACA 0.44
AGGTAACA 0.327
GATATGTA 0.321

PBM E-score, inactive:
TAATTATA 0.234
CTCCGGAA -0.126
CAGTAGTA 0.175
CCGATCGA -0.133
AGCATGAA 0.102
CCGATGTA 0.159
CCACGATA 0.0391
CCGACAAC 0.198
GCCGGGTA -0.161
CACGGTCC -0.0957
TCCAGTCA -0.102
AAACATAC 0.292
CCATATAA 0.0843
CATAGAGA 0.113
CGGTCTGA -0.0584
GTTACGGA 0.0254
AACATCTC 0.254
GTCTTGCA 0.0651
CCCGTGTC 0.145
ATGCTGGG -0.069
CCAGCGGG -0.276
CGTCAACA 0.0802
CACTAATG 0.0246
ACTGCCTG -0.0684
ACCTCGCC -0.212
ATTTGTTA 0.219
ACGTAAAT 0.102
CAACCCCA -0.102
GGATGTGA 0.081
CCGAAATC -0.0715
AGTTGTCC 0.235
AACGAATG 0.00089
ACCGCGGA -0.137
GACATAGA 0.187
AGGAGTAT 0.00187
CACATGGA 0.156
ATCGTACC -0.0488
CACACCGG -0.087
AGGAACAG 0.0859
AAAATACT 0.04
CCATCATA 0.02
ACCCCTCA -0.091
ATAGTCCG 0.00249
AAATGACG 0.171
CTGTAAGA 0.138
AGCCTGGG -0.123
ATTTACAG 0.137
AGGTACAG 0.146
AAAGGTCT -0.0899
CTTACATC 0.296
AAGACATA 0.229
AGCGACAA 0.228
AGTATACA 0.309
GAGAACGC -0.0756
ACGTTACG 0.0614
ACAAGACG 0.257
ACGCAACA 0.215
TCATTTAA 0.167
TATACAAA 0.264
GCATGAGA -0.0059
CACGGGAA -0.0415
GCTAGATA 0.0474
GAAGATGC -0.152
CAGGGATC -0.124
ACACGACT 0.251
ACACCGTC 0.0118
CTTACACA 0.201
ACCAGGCT -0.045
GTACATAC 0.307
CTATACGA 0.0334
AGTAACAA 0.266
TCGTCAGA -0.0168
AGGAAGAA -0.0327
CGCTTTAC 0.0463
GCTATGTA 0.271
CCTACACG 0.18
ACATCACG 0.217
TGAGCAAA 0.0543
AGGCTTTC -0.088
GCATGGTA 0.166
GTGGTACA 0.277
ACGGGTTC -0.0477
CTATGTTC 0.31
TTACTCAA 0.0597
AATCCCCC -0.256
GATAGATC 0.0307
CTGGGTTC -0.0931
ATTGTAAA 0.246
AGACATCG 0.0873
AATGTCTC 0.112
ACAATCCG 0.117
ACCTCAAA -0.032
AACCACAC 0.0803
CGCAGGTA -0.0146
CCAGTACC -0.0496
GCCCAGCC -0.262
CGTACAGC 0.00506
AACTACGT 0.151
GATCTAGA -0.0194
GTGTATAA 0.202
CCGTGTAG 0.286
TCATGAGA 0.0179
CCGCGTCC -0.087
AGCAACAC 0.186
CATGACTA 0.198
ATTGTCTA 0.194
GACGTGGA -0.0891
CTGTTAAC 0.117
ATCGCAAG -0.0386
AGAGTGCG -0.148
ATTACAGA 0.208
GAACAATA 0.166
CGGTACAA 0.234
AACATGCC 0.302
GTGACCGA -0.0686
GGATAACA 0.238
TATCTAGA 0.0449
AAACATCG 0.217
AGAACAAC 0.229
CGTACACA 0.255
